# Assay outcomes from PubChem.
# The list is not random: actives were taken first. Their share in the collection is about 27%.
# CYP2C19 act: activators of human cytochrome P450 2C19; P33261; recombinant CYP2C19, luciferin-H EGE luminescence; stronger effect = higher value; 0 = fully inhibited enzyme, 1 = untreated enzyme; activation factor at 5 µM; 96,000 tested, under 10 active;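 active = activation factor of at least 2 at 5 µM in the primary screen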;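 also: 0 = wells with 2.5 mM tranylcypromine and 1 = vehicle-only wells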
# sEH inhibitor: inhibitors of human soluble epoxide hydrolase. P34913. recombinant human sEH enzymatic activity assay. inhibition, % at 2 µM. 0.34% of 91,000 active. AID 707; in the data active = inhibition above about 80%
# Target sequence (P34913 whole entry, looked up): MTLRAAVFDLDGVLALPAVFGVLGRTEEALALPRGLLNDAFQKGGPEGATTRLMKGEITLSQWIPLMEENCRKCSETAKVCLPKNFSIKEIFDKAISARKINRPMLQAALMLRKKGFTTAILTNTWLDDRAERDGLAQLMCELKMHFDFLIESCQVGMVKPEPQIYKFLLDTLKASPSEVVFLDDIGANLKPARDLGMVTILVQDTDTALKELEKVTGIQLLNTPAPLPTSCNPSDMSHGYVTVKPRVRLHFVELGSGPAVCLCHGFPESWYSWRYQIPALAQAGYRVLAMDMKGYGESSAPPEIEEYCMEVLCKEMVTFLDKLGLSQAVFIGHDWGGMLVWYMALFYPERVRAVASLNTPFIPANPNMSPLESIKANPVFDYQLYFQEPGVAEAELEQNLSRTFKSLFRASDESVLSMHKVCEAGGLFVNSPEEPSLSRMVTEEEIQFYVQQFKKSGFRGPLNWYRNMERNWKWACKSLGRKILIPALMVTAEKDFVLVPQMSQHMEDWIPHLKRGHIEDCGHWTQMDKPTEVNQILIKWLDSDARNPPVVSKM
# CYP2C9 act: activators of human CYP2C9. P11712. recombinant CYP2C9, luciferin-H conversion, luminescence; stronger effect = higher value; factor 1 = untreated enzyme, 0 = blocked. activation factor at 5 µM. 1.4% of 96,000 active;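 active = activation factor of 2 or more for CYP2C9 at a 5 µM dose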;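 also: 0 = sulfaphenazole-blocked wells and 1 = vehicle-only wells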
# CYP2C9 inhib: inhibitors of human CYP2C9. P11712. inhibition, % at 5 µM. 20% of 96,000 active. CYP2C9 Supersomes, luciferin-H conversion, luminescence;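 active = blocking of liver enzyme CYP2C9 beyond about 50% at 5 µM, limit read from the data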
# CYP2C19 inh: human CYP2C19 inhibition; P33261; CYP2C19 Supersomes, luciferin-H EGE luminescence, 30 min; inhibition, % at 5 µM; 21% of 96,000 active; AID 778;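 active = CYP2C19 inhibition above a set limit at 5 µM in the primary screen, cut at about 50% in these data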;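 also: plate controls were negative control wells for no effect and 2.5 mM tranylcypromine positive control for full effect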
# sEH act: activators of human soluble epoxide hydrolase; P34913; purified human sEH enzymatic activity, activator screen; 0.04% of 91,000 active; activation, % at 2 µM; in the data active = activation above about 37%
# An asterisk follows results filed as active; . = no result given.
SMILES,CYP2C19 act,sEH inhibitor,CYP2C9 act,CYP2C9 inhib,CYP2C19 inh,sEH act
Cc1nc(N2CCN(Cc3ccc4c(c3)OCO4)CC2)nc2c1C(=O)CC(c1ccco1)C2 (centres undefined),0.3,-2,0.1,88*,73*,2
COc1cccc(C(=O)N(Cc2nc(-c3cccc(C)c3)no2)C(C)C)c1OC,0.3,-4,0.2,82*,74*,6
CCc1nnc(NC(=O)C2CCN(c3nc(C)cc(C)n3)CC2)s1,1,0,0.8,24,-3,1
O=C(Nc1cccc(-c2cn3cccnc3n2)c1)c1ccc(Br)o1,1,-7,0.4,58*,-3,6
COc1ccc(C(=O)NCCC2=CCCCC2)cc1OC,0.3,6,1.1,-7,66*,-8
C=CCSc1nnc2c(n1)OC(c1cccnc1)Nc1ccccc1-2 (centres undefined),1,-4,1,0,-3,5
COc1ccc(-c2cc(C(F)F)n3ncc(C(=O)N4CCN5CCCC5C4)c3n2)cc1 (centres undefined),0.7,22,0.7,35,32,-20
N=c1nc(SCCC(=O)O)ss1,1,-16,1,1,-2,17
Cc1ccc(SCCNC(=O)c2ccccc2C)cc1,0.1,13,0.1,89*,90*,-12
O=C(NCc1cccnc1)c1cccc(F)c1,0.6,.,1.1,-5,44,.
C/C(=N\OC(=O)c1ccc(Cl)cc1)c1sc(-c2ccccc2)nc1C,1,-8,1,-2,-1,9
Cc1cccc(OCC(=O)NC(C)C(=O)N/N=C/c2c(OCc3ccccc3)ccc3ccccc23)c1 (centres undefined),0.5,0,0.1,89*,49,3
CC1Oc2ccccc2N(CC(=O)Nc2ccc3c(c2)OCO3)C1=O (centres undefined),0.7,27,1,0,27,-28
Cc1onc(-c2ccccc2)c1C(=O)Nc1cccc(C#N)c1,0.4,.,1,-4,55*,.
Cc1ccc(Nc2c(N)c(=O)oc3ccccc23)cc1,.,7,.,.,.,-4
Cc1cccc(NC(=O)NCCc2c[nH]c3ccccc23)c1,0.1,68,1.6,-61,93*,-68
CCn1cc(C(=O)NCc2ccco2)c(=O)c2cc(S(=O)(=O)N3CCC(C)CC3)ccc21,0.9,-1,0.3,66*,13,3
Cc1ccc(C)c(N(CC(=O)NC2CCCC2)C(=O)c2oc(C(C)(C)C)cc2C)c1,0.7,-4,0.7,26,26,4
CC(N=c1ccccn1C(=O)Nc1ccc(Cl)cc1)c1ccco1 (centres undefined),0.6,49,0.8,22,40,-50
Cc1ccnc(Sc2ncccc2[N+](=O)[O-])n1,1.1,-11,1.5,-46,-14,11
COc1ccc(C(=O)CSc2nnc(-c3cc4ccccc4cc3O)n2Cc2ccco2)cc1,0.6,-10,0.2,80*,44,8
O=C(Nc1ccc(Cc2ccncc2)cc1)c1ccco1,0,31,0,98*,96*,-31
Cc1cccc(S(=O)(=O)Nc2nc3ccccc3nc2NCc2ccco2)c1,0.7,-11,0,95*,26,10
CCCCOc1ccc(S(=O)(=O)Nc2cc(OC)ccc2OC)cc1,0.1,5,0.3,74*,86*,-6
CN(C)c1ccc(C(=O)OCC(=O)NC2CCCCC2)cc1,0.1,18,0.9,13,88*,-19
SMILES,CYP2C19 act,sEH inhibitor,CYP2C9 act,CYP2C9 inhib,CYP2C19 inh,sEH act
COc1cc(/C=N/NC(=Nc2ccc(C)cc2)c2nc3ccccc3s2)ccc1O,0.8,-2,0.1,94*,24,5
Cc1ccc(CC(=O)NCCS(=O)c2ccc(Cl)cc2)cc1 (centres undefined),0.7,-4,0.8,19,29,3
COc1ccc(OC)c(S(=O)(=O)N2CCC(C(=O)N3CCc4ccccc4C3)CC2)c1,0.2,0,1.1,-8,78*,-2
C=CCn1c(SCC(=O)N2CCOCC2)nc(O)c(Cc2ccccc2)c1=O,0.9,0,0.9,8,11,1
Cc1ccc(S(=O)(=O)N(CC(=O)N/N=C/c2cccc3c2OCCO3)c2ccccc2F)cc1,0.2,-2,0.1,94*,82*,2
Cc1onc(-c2ccccc2)c1C(=O)N1CCN(S(=O)(=O)c2ccc3c(c2)OCCO3)CC1,0.3,.,0.6,41,74*,.
O=[N+]([O-])c1ccccc1NCCNc1ncc(C(F)(F)F)cc1Cl,1.1,4,1,0,-9,-3
CSc1ccccc1NC(=O)c1ccccc1N(Cc1ccccc1)S(C)(=O)=O,0.6,-3,0.4,59*,43,4
CN(CC(=O)Nn1cnnc1)S(=O)(=O)c1ccc(Br)cc1,0.2,-2,0.7,35,83*,4
Cc1ccc2c(c1)N(C(C)C(=O)NCCc1ccccc1)C(=O)CO2 (centres undefined),0,10,0.7,34,97*,-11
CC1CN(C(=O)c2cccc(C(=O)N3CC(C)OC(C)C3)c2)CC(C)O1 (centres undefined),0.9,13,0.8,20,8,-14
COc1ccc(OC)c(S(=O)(=O)N2Cc3ccccc3CC2C(=O)O)c1 (centres undefined),0.9,-7,0.9,8,12,12
N#CC1=C(N)Oc2ccccc2C12C(=O)Nc1n[nH]c(-c3ccccc3)c12 (centres undefined),1.2,0,0.5,54*,-23,5
O=C(Nc1ccon1)c1cc(-c2ccccc2)nc2ccccc12,.,9,.,.,.,-9
CC(C)CNC(=O)c1ccccc1NC(=O)CN(c1ccc2c(c1)OCCO2)S(C)(=O)=O,0.7,-13,0.1,93*,35,7
O=C(c1ccco1)N1CCN(Cc2nc3ccccc3c(=O)n2-c2ccc(F)cc2)CC1,0.6,0,0.3,70*,36,0
COc1ccc(/C=C(/NC(=O)c2ccccc2)C(=O)N/N=C/c2ccc3c(c2)OCO3)cc1OC,0.6,2,0.9,7,40,-1
Cc1cc(Nc2ccccc2)n(-c2cccc(Cl)c2)n1,0.2,5,0.2,78*,80*,-2
O=S(=O)(NCC1CCCO1)c1ccc(S(=O)(=O)N2CCCC2)cc1 (centres undefined),1,3,0.9,10,4,-3
COc1ccccc1CN1C(=S)SC(C)(C)C1NO (centres undefined),0.1,-9,0.3,68*,91*,4
O=C(O)CC1Oc2ccc(Cl)cc2NC1=O (centres undefined),0.9,.,0.4,55*,8,.
CCOc1ccc(NC(=O)C23CC4CC(C2)CC(c2ccccc2)(C4)C3)cc1,0.6,40,0.8,23,38,-38
O=c1[nH]nc(Cc2ccc3ccccc3n2)c2ccccc12,0.9,1,0.9,14,8,-4
O=S(=O)(Nc1ncnc2c1oc1ccccc12)c1ccc(Cl)s1,0.4,.,0.1,92*,61*,.
Cc1cccc(NC(=O)CC2NC3CCCCC3NC2=O)c1 (centres undefined),0.8,.,1,-2,16,.
COc1ccc(N(C)S(=O)(=O)c2cccc(C(=O)NCC3CCCO3)c2)cc1 (centres undefined),0.6,-8,0.4,63*,41,10
Cc1ccc(SC(C)C(=O)Nc2cccnc2)cc1 (centres undefined),0.6,-5,0.9,8,39,5
Cc1cc(C)c(C(N)=O)c(NC(=O)Nc2ccccc2Cl)n1,1,3,0.8,16,2,-2
